Measurements published in the supplement of paper PMC6555819.

These sequences were tested on VDR:RXRa (NR concentration 270 nM, RXRa partner concentration 90 nM) (assay: PBM binding z-score (relative to random genomic background probes); higher = stronger binding; sequences stand for … in GC…GCGATTGACAGCGTAGAATGAAGG).
Description: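 Protein-binding microarray (Agilent 4x180K custom design, double-stranded 60-nt probes: 5' GC cap, 34-nt variable region, 24-nt constant primer region; full probe sequence given). Purified or IVT nuclear receptor:RXRα heterodimers (3:1 NR:RXRα, mostly 270:90 nM) or homodimers were incubated for 1 h in PBS with 2% milk and no ligand, then detected with Alexa488 antibodies. Fluorescence from o1-orientation probes (~5 replicates averaged) was converted to z-scores against 500 random hg19 background probes. Variable regions are seed direct-repeat (DR0–DR5) sites, all their single-nucleotide variants and half-site ablations.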

| Sequence | PBM binding z-score |
| --- | --- |
| ATCTAAAGGTCGACGAGGTGAGTATACACCGTTT | 5.21 |
| GTACCAAGGTGAATAGGTCGTTGAAGAGTAGGCG | 1.01 |
| TAGGCTAGGTCATTGGGCCAGTATAGTACGCATC | 2.03 |
| TCGTATAGGTAATACAGGTGAAAGTCGGCATCTA | 0.991 |
| TCTTGTATATCAAAGGTTAAGAAAGCCGAAGCCT | 1.91 |
| ACAGACAGGTGAGTGAAGGTAACACAGCTGGACG | -0.0356 |
| TAGCCTAGGTCATTGGGCCTGTATAGTACGCATC | 2.38 |
| GCTAGCAGCCCATTTGGGTCACTCAATGACGGGC | -0.389 |
| TCTTGTTGGTCAAAGGTCACACACTCGAAATGCG | 5.23 |
| GCGACTGGGGAATCAGCAGGTTACCATAACTTAA | -0.497 |
| ATACCAAGGTGATCGTGAGGTCGTTGATACTAAC | 3.23 |
| TAGCCTAGGTCATTGGGCCCGTATAGTACGCATC | 2.74 |
| ATCTCTCGGTAAAGTTCAGTGAAAGATCGATAGA | 1.1 |
| TTACCAAGGTGAAAGGCCGTTGATGCACGCCTTG | 0.0595 |
| CGAACCAGGGCATGAGTTGATAGCAAATGCCGAT | 0.253 |
| AGTATGAGGTTAAGATCAGGGAAACAGAATACAT | 1.18 |
| CCTAGTAGGCCAATCTGGGTCACTCAAGGCTTGA | 0.875 |
| AGACCGAGGGCAATGAGTTGATAGCACGGGTGGC | 4.82 |
| CGAACTAGGCCAGAACAGGACAGTGAAGGATGAT | -0.283 |
| CCTATTAGTTGACCATAAGGGCTACCGAAGCTCG | 0.25 |

| Sequence | PBM binding z-score |
| --- | --- |
| TCATATAGGTAAATGCTAGGTGATAGTCCGATCT | 0.757 |
| ACTATTAGTTGAGACGCGGGCAACCGATAGGTTG | -0.235 |
| CGTCAAAGTTCATCTAAGGTAACGTAAAGCACGC | 5.24 |
| TCTAGCAGGCCTGAGGGTCACTCAAGAGGTACGG | 1.9 |
| CCAGACAGGTGAGAGGTAACTCAGTCTGGTACGC | -0.0647 |
| CCAGACAGGTGAAAGGTAACTGAGTCTGGTACGC | 0.972 |
| TCATAAAGGTAAATGCTAGGTGAAAGTCCGATCT | 0.918 |
| ATAAGTAGGTTAAGGGTCATTCAGGTTGGTTCGC | 5.89 |
| TGCATGAGGTTATAAGATCAGGGAACGTTGCAAA | 1.01 |
| CGTCAAAGTTCAACTAAGGTACCGTAAAGCACGC | 4.4 |
| GCGAATGGGGCATCAGCAGGTTACCATAACTTAA | -0.212 |
| CCTACGGGGCCATCAGGTCATTGATATCAACGTT | 3.06 |
| TCTCGGACGACACGAAGGTCAGAGCTTTCCAGAG | 1.2 |
| CGTAGCAGGCCAATCTGGGTCACTCAAGGCTTGA | 0.309 |
| ATATGTAGGTTAGCTGGGGTCATCCAGACTAGGC | 6.18 |
| TCGAGTAGGTTAGGGGCATTGAGAATGGCGTCGA | 0.491 |
| ACTTACGGGGCAACGAGGTTATAGCACGCGTATA | 5.28 |
| TCGAGTAGGTTAGTCGGAGCATTCAGCCAACATA | -0.307 |
| CCTAGCATGCCAATCTGGGTCACTCAAGGCTTGA | 0.733 |
| TGAATGATGTTAAAGATCAGGGAACGTGGCGTCG | -0.0975 |
